{
  "source": "PubChem BioAssay (EPA / NIEHS)",
  "note": "Several values for one entry are separate records, joined by “and”; a condition that tells them apart may be missing. Equal values may be shown once. Activity calls are given as the source filed them. Rule for the calls: active = hit-call score of the fitted dose curve at least 0.9, where 1 is the maximum; inactive = score below 0.9.",
  "data": [
    {"test": "CCTE_Shafer_MEA_acute_network_burst_percentage: CCTE's Neural Acute Assay for Percentage of Network Bursts, Shafer Lab (AID 2284022);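 note: curves fitted for loss so actives lower network burst percentage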", "description": "CCTE_Shafer_MEA_acute assay is conducted using Axion Biosystems 48 well microelectrode array (MEA) plates and Maestro recording system. Each well of the MEA plate contains a grid of 16 microelectrodes embedded in the culture surface. Electrically active cells, such as neurons, can be cultured over the electrodes, and electrical activity in these cells can be recorded extracellularly. The spontaneous firing of neurons is captured from each electrode on a microsecond timescale providing both temporally and spatially precise data. […] The CCTE_Shafer_MEA_acute assay uses primary cultures of rat cortical neurons. As these cultures mature over time, neural networks develop functional activity and form cohesive networks in which electrical activity can be highly coordinated. Baseline 40-minute recordings are made on days post-plating 13 or 15, followed by a secondary 40-minute recording after chemical exposure.CCTE_Shafer_MEA_acute_network_burst_percentage is a component of the CCTE_Shafer_MEA_acute assay. It measures the percent of spikes (action potential firings) in network bursts (temporally-clustered groups of spikes across multiple electrodes) as the number of spikes occuring in network bursts divided by the total number of spikes during a recording in a microelectrode array (MEA) using Axion Biosystems Maestro 768 channel amplifier with the AxIS adaptive spike detector. The recordings before and after chemical treatment are used to calculate a percent change in the network burst percentage in each well.Data from the assay component CCTE_Shafer_MEA_acute_network_burst_percentage was analyzed into 1 assay endpoint. This assay endpoint, CCTE_Shafer_MEA_acute_network_burst_percentage, was analyzed in the negative analysis fitting direction relative to DMSO as the negative control and baseline of activity. Using a type of functional reporter, gain or loss-of-signal activity can be used to understand electrical activity.\nSpontaneous activity in the cortical cultures was recorded using an Axion Biosystems Maestro 768 channel amplifier and Axion Integrated Studios (AxIS) v1.8 (or later) software. The amplifier recorded from all channels simultaneously (gain = 1200 x; sampling rate = 12.5 kHz/channel): raw signals were filtered with a Butterworth band-pass filter (300-5000 Hz), which filters out slower local field potentials leaving only fast potentials, i.e., \"spikes\", arising from extracellular currents associated with action potentials (Pine 2006; Wheeler and Nam 2011). On-line spike detection of filtered signals was conducted with the AxIS adaptive spike detector, using a threshold of 8x the root mean squared (rms) noise on each channel. Any electrodes with rms noise levels greater than 5 uV were grounded (e.g., no data were recorded). Once grounded, an electrode was grounded for the duration of the experiment. All recordings were conducted at 37 C. Wells were deemed usable if on the day of the exposure >/= 10 electrodes were active (defined as >/= 5 spikes/min). On DIV 13 or 15, a minimum of three wells from one cortical culture preparation were treated with each compound (0.03-40 uM). Prior to recording baseline activity, each mwMEA plate was placed in the Maestro at 37 C and allowed to sit for 20 min while firing rates stabilized. Baseline activity (40 min) was recorded before the addition of each compound. An additional 40 min of spontaneous activity was recorded in the presence of each compound. Changes in network parameters relative to baseline were assessed following compound treatment.", "values": [
      {"smiles": "CC/C(=C(\\c1ccccc1)c1ccc(OCCN(C)C)cc1)c1ccccc1", "AC50": "18.3 µM (active) and 13.2 µM (active)"},
      {"smiles": "N[C@@H](CCC(=O)O)C(=O)O", "outcome": "inactive"},
      {"smiles": "CCCO[Si](OCCC)(OCCC)OCCC", "AC50": "2.98 µM (active)"},
      {"smiles": "CC(=O)c1ccc(C)cc1", "outcome": "inactive"},
      {"smiles": "CC(C)CCCC(C)(C)O", "outcome": "inactive"},
      {"smiles": "O=C(c1ccc(OCCN2CCCCC2)cc1)c1c(-c2ccc(O)cc2)sc2cc(O)ccc12", "outcome": "inactive"},
      {"smiles": "CCn1cc(C(=O)O)c(=O)c2ccc(C)nc21", "outcome": "inactive"},
      {"smiles": "c1ccc(OCCOc2ccccc2)cc1", "outcome": "inactive"},
      {"smiles": "CCCCN(CCO)CCO", "AC50": "15 µM (active)"},
      {"smiles": "CCCCOCCOCCO", "outcome": "inactive"},
      {"smiles": "CC(C)(CO)CO", "outcome": "inactive"}
    ]}
  ]
}
